In the library only some 1.5% were active in any assay of this set; here they are far more common.
SARS 3CLpro inh – SARS-CoV 3CLpro protease inhibitors, primary screen, biochemical, quenched FRET; Replicase polyprotein 1ab (Severe acute respiratory syndrome coronavirus), P0C6X7; 290,000 compounds, 0.14% hits; recombinant SARS-CoV 3CLpro, quenched FRET peptide cleavage; AID 1706, 2009; inhibition, % at 6 µM; in the data active means inhibition above about 12%
PrPC surface inh – inhibitors of human cell surface prion protein PrPC, primary screen, cell-based, TR-FRET | Major prion protein (Homo sapiens), P04156 | TR-FRET read-out | inhibition, % at 13.8 µM | AID 720596, 2013 | 370,000 compounds, 0.43% hits; in the data active means inhibition above about 24%; further: 0% = median of the test wells and 100% = reference compound wells
Mtb hypoxia inh – PubChem AID 1159583 | fluorescence inhibition, % (no concentration beside the values) | 300,000 compounds, 0.1% hits | M. tuberculosis hypoxia-regulated fluorescent reporter, fluorescence; in the data active means fluorescence inhibition mostly above about 23%, no sharp cut-off; inactive means mostly below about 17%
MazF activator – activators of E. coli MazEF toxin-antitoxin RNase, primary screen, biochemical, fluorescence, uHTS; Endoribonuclease toxin MazF (Escherichia coli (strain K12)), P0AE70; FAM/BHQ RNA-DNA oligo cleavage fluorescence, 5 h; activation, % at 20 µM; 350,000 compounds, 0.32% hits; AID 504720, 2011; in the data active means activation above about 50%
Target sequence (P0AE70 whole entry, looked up): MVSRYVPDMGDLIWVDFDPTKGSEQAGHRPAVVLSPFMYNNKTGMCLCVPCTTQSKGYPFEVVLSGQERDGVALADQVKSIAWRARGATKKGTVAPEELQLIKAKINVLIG
PrP 5UTR inh – inhibition of PrP 5' UTR reporter expression | cell-based PrP 5' UTR mRNA reporter, plate reader | inhibition, % (concentration not given with the values) | 340,000 compounds, 0.35% hits | AID 488862, 2010; in the data active means inhibition above about 52%; further: 0 = median of the neutral control wells
VHR inh abs – VHR1 phosphatase inhibitors, primary screen, biochemical, absorbance, uHTS | Dual specificity protein phosphatase 3 (Homo sapiens), P51452 | recombinant VHR phosphatase, pNPP absorbance | inhibition, % at 13.3 µM | 290,000 compounds, 0.52% hits | AID 1654, 2009; in the data active means inhibition above about 50%
Target sequence (P51452 whole entry, looked up): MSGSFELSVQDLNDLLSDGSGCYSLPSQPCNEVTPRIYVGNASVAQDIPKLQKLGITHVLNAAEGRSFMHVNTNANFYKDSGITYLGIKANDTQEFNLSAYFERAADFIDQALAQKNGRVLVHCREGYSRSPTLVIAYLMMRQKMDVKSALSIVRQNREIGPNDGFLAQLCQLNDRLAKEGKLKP
PrP UTR cherry – prion 5' UTR mRNA inhibition, cherry-pick retest; shares compounds with PrP 5UTR inh; cell-based prion protein 5' UTR reporter, plate reader; inhibition, % at 2.5 µM; 1,100 compounds, 48% hits; AID 504592, 2011; in the data active means inhibition above about 54%
* marks the source's active call; other numbers are inactive results; ! = not active in a repeat.

Cc1sc2ncnc(N3CCC(C(=O)NNC(=O)COc4ccccc4Cl)CC3)c2c1C was read as PrPC surface inh 5, Mtb hypoxia inh -1, MazF activator 5 and PrP 5UTR inh -16.
For CCOC(=O)C1(CCc2ccccc2)CCN(C(=O)CCn2cncn2)CC1 the results were SARS 3CLpro inh -4, PrPC surface inh -1, Mtb hypoxia inh 8, MazF activator 3, PrP 5UTR inh 81*, VHR inh abs 26 and PrP UTR cherry -48.
Screening CCN(CC)c1ccc(-c2nn3c(-c4n[nH]c5c4CCC5)nnc3s2)cc1 returned SARS 3CLpro inh 2, PrPC surface inh 12, MazF activator -8, PrP 5UTR inh 74*, VHR inh abs 36 and PrP UTR cherry 84*.
Screening O=C(Nc1ccc(COc2ccccc2)cc1)Oc1ccccc1N1CCOCC1 returned SARS 3CLpro inh -1, PrPC surface inh 1, Mtb hypoxia inh 13, MazF activator 11, PrP 5UTR inh 59*, VHR inh abs -2 and PrP UTR cherry 32.
Screening O=[N+]([O-])c1nn(-c2ccc3c(c2)OCCO3)n(O)c1=Nc1ccccc1 returned SARS 3CLpro inh 2, PrPC surface inh -41, Mtb hypoxia inh 5, MazF activator -2, PrP 5UTR inh 81*, VHR inh abs 5 and PrP UTR cherry 78*.
For CCN=C1S/C(=C\c2cn(CC)c3ccccc23)C(=O)N1CC the results were SARS 3CLpro inh -4, PrPC surface inh 10, Mtb hypoxia inh -5, MazF activator -7, PrP 5UTR inh -15 and VHR inh abs -2.
For Cc1ccc(SC(C)c2nc(-c3ccccc3)no2)cc1 (stereo unspecified) the results were SARS 3CLpro inh -3, PrPC surface inh 6, Mtb hypoxia inh 4, MazF activator 1, PrP 5UTR inh 75*, VHR inh abs -19 and PrP UTR cherry -13.
Screening CC(C)c1ccc(-c2nc3ccccc3s2)cc1 returned SARS 3CLpro inh -5, PrPC surface inh 6, Mtb hypoxia inh 5, MazF activator -7, PrP 5UTR inh 85*, VHR inh abs 20 and PrP UTR cherry 85*.
`O=C1OCCN1C(=O)[C@H]1[C@H](c2ccccc2)C(c2ccc(F)cc2)=NN1c1ccc(Br)cc1` gave PrPC surface inh -1, Mtb hypoxia inh 2, MazF activator -6, PrP 5UTR inh 67* and PrP UTR cherry -10.
For Cc1ccc(NC(=O)C2COc3ccccc3O2)cc1 (stereo unspecified) the results were SARS 3CLpro inh 0, PrPC surface inh 3, Mtb hypoxia inh 3, MazF activator 5, PrP 5UTR inh -82 and VHR inh abs 15.
CC(=O)O[C@H]1[C@H]2O[C@]23[C@@H]2CC[C@]4(O)C[C@@H](O)CC[C@]4(C)C2CC[C@]3(C)[C@H]1c1ccc(=O)oc1 (stereo partly specified) was read as MazF activator 1, PrP 5UTR inh 94* and PrP UTR cherry 91*.
Screening COc1ccc(-c2ccc(=O)n(Cc3cc(=O)n4ccccc4n3)n2)cc1 returned SARS 3CLpro inh -2, PrPC surface inh -13, Mtb hypoxia inh 8, MazF activator -6, PrP 5UTR inh 66*, VHR inh abs 20 and PrP UTR cherry 9.
Screening CC(=O)CCC(=O)NCCc1ccccc1F returned SARS 3CLpro inh -2, PrPC surface inh -4, Mtb hypoxia inh 8, MazF activator -12, PrP 5UTR inh 85*, VHR inh abs -8 and PrP UTR cherry -8.
For Cc1cc(-c2ccccc2)nc2oc(C(=O)NN)c(N)c12 the results were SARS 3CLpro inh 2, PrPC surface inh -13, Mtb hypoxia inh -2, MazF activator 12, PrP 5UTR inh 72*, VHR inh abs 14 and PrP UTR cherry 1.
COc1ccccc1/C=C/C=NNC(=O)Cc1cccs1 was read as Mtb hypoxia inh 5.
Screening Cc1nccn1CCCNCc1c(C(=O)N2CCCCCCC2)nc2ccc(Cl)cn12 returned SARS 3CLpro inh 0, PrPC surface inh -9, Mtb hypoxia inh -1, MazF activator 1, PrP 5UTR inh 84*, VHR inh abs 35 and PrP UTR cherry -13.
Screening CC1CN(C(C)CO)C(=O)c2cccc(NC(=O)Cc3ccccc3)c2OC1CN(C)Cc1ccc(C(=O)O)cc1 (stereo unspecified) returned Mtb hypoxia inh 8.
`C=CCn1c(O)c(C=Nc2c(C)n(C)n(-c3ccccc3)c2=O)c(=O)[nH]c1=O` gave SARS 3CLpro inh 4, PrPC surface inh 11, Mtb hypoxia inh 1, MazF activator -12, PrP 5UTR inh -24 and VHR inh abs 13.
For COc1ccc(Cl)cc1NC(=O)CCn1cnc2ccccc2c1=O the results were SARS 3CLpro inh 7, PrPC surface inh 9, MazF activator -3, PrP 5UTR inh 70*, VHR inh abs -22 and PrP UTR cherry -10.
For Cc1cc(/C=C2\SC(=S)N(C)C2=O)c(C)n1-c1ccc(O)cc1 the results were SARS 3CLpro inh 5, PrPC surface inh -9, Mtb hypoxia inh 12, MazF activator -42, PrP 5UTR inh 76*, VHR inh abs 17 and PrP UTR cherry 77*.
O=C(Nc1ccc(-c2nc3ccccc3o2)cc1)C1CCCO1 (stereo unspecified) was read as SARS 3CLpro inh -6, PrPC surface inh 4, Mtb hypoxia inh 15, MazF activator -1, PrP 5UTR inh -111 and VHR inh abs 3.
Screening COC(=O)C1=C(c2ccc(S(C)(=O)=O)cc2)CC2CCC1N2C(=O)N1CCC(C)CC1 (stereo unspecified) returned Mtb hypoxia inh 6.
Screening Cn1c(-c2ccccc2)c(C=NNC(=O)c2ccc(O)cc2)c2ccccc21 returned Mtb hypoxia inh 7.
For Cc1n[nH]c(C)c1S(=O)(=O)N1CCCC(C(=O)NCc2ccc(F)cc2)C1 (stereo unspecified) the results were SARS 3CLpro inh -1, PrPC surface inh 4, Mtb hypoxia inh 10, MazF activator 8, PrP 5UTR inh 84*, VHR inh abs 37 and PrP UTR cherry 3.
For CCc1cc(=O)oc2c(C)c(OCC(=O)NCCCN3CCOCC3)ccc12 the results were SARS 3CLpro inh -2, PrPC surface inh 1, Mtb hypoxia inh 2, MazF activator 3, PrP 5UTR inh -8 and VHR inh abs 61.
`COc1ccc(/C=N/NC(=O)c2cc3c(OC)ccc(OC)c3[nH]2)cc1O` gave SARS 3CLpro inh -7, PrPC surface inh -6, MazF activator 23, PrP 5UTR inh 60*, VHR inh abs 16 and PrP UTR cherry 78*.
For CC(=NNC(=S)N(Cc1ccccn1)Cc1ccccn1)c1cnccn1 the results were PrPC surface inh 1, MazF activator 0, PrP 5UTR inh 80* and PrP UTR cherry 58*.

From PubChem BioAssay
